Among all 340,000 compounds or so, about 1,700 (0.5%) were called active. Not shown: some 2% with an inconclusive outcome. The full list was thinned out, with actives kept by preference. Unmarked numbers belong to inactive results. Rule as the data show it: active = activity change below about -65%; inconclusive = mostly about -30% to -63%; inactive = weaker than that.
Each compound was assayed on CtBP / adenovirus E1A interaction (AlphaScreen) (assay: qHTS Assay for Inhibitors of the CtBP/E1A Interaction). Conditions: AlphaScreen GST-E1A/His-CtBP binding, 1536-well; hits give low values.
Text: Carboxyl-terminal binding protein (CtBP) is a co-repressor for many transcription factors. […] Our studies have shown that CtBP is overexpressed in multiple human cancers, including lung, breast, and head and neck cancers. In particular, it is over-expressed in 50% of primary lung cancer and 90% of metastatic lesions. CtBP suppresses epithelial-specific genes as well as genes critical for apoptosis, providing the underlying molecular mechanism for its role in tumorigenesis. […] Based on the above data, we hypothesize that 1) CtBP suppresses the pro-apoptotic and epithelial genes, therefore overexpressed CtBP in human cancer cells increases EMT and cancer survival; 2) decreasing CtBP's function represents a targeted therapy for lung cancer and potentially multiple cancer types. As a co-repressor, CtBP binds to E1A and other transcription factors through a conserved peptide motif to carry out its action. Inhibiting this interaction using small molecules can potentially serve as effective cancer therapeutics.
To this end, we have developed a homogenous AlphaScreen assay targeting the CtBP/E1A interaction. We performed a large scale HTS of the Molecular Libraries Small Molecule Repository (MLSMR) to identify inhibitors of the CtBP/E1A interaction as potential anti-cancer therapeutics. Compounds identified can also be used as chemical probes to better understand the biological functions of CtBP.
NIH Chemical Genomics Center [NCGC]
NIH Molecular Libraries Probe Centers Network [MLPCN]
Assay Submitter (PI): Rui Zhao, University of Colorado Denver
The first step of the 5uL AlphaScreen assay is to dispense assay buffer (50 mM Tris, pH 8.0, 300 mM NaCl, 0.05% BSA, 0.02% Tween 20, 1 mM TCEP) into a Greiner 1536 white solid bottom microtiter plate (789175-F). Five microliters is added to Column 1, 4 uL is added to Column 2 and 3 uL is added to Columns 3 through 48. A 5X protein solution (125 nM GST-E1A protein + 125 nM His-tagged CtBP protein) is mixed and 1 uL is dispensed to Columns 3-48. Using a 1536 pintool, 23 nL of compound is transferred to the assay plate and the plate is incubated with a lid at 37 deg C in the dark for two hours. A solution of 5X AlphaScreen beads is mixed (50 ug/mL Glutathione linked donor beads + Nickel chelated acceptor beads) and 1 uL is dispensed to Columns 2-48. The assay plate is incubated for one hour, with a lid, at 37 deg C in the dark. The plate is read using a Perkin Elmer Envision using an AlphaScreen protocol.
% is scaled to controls: 0 for no effect and ±100 for the full control effect.

| SMILES | activity change |
| --- | --- |
| CCCCNC(=O)CSc1nc2n[nH]c(C)c2c(=N)n1-c1cccc(Cl)c1C | -0.913% |
| O=C(COC(=O)COc1cc(Cl)c(Cl)cc1Cl)NC1CC1 | -0.684% |
| Cc1ccc(Nc2ncnc3c2cnn3C)c(C)c1 | 3.32% |
| NC(c1ccccc1)c1csc(NC(=O)Nc2cccc(C(F)(F)F)c2)n1 (centres undefined) | -14.2% |
| CC1(C(=O)NS(=O)(=O)c2ccc3ccccc3c2)CCN1C(=O)C1(c2ccc(Cl)cc2)CCC1 (centres undefined) | -4.19% |
| Cc1ccsc1C(=O)N/N=C/c1ccc([N+](=O)[O-])cc1 | -4.19% |
| Cn1cc(Cl)c(C(=O)NNC(=S)Nc2cccc(Cl)c2)n1 | -27.4% |
| CCCCn1nnnc1C(c1cc2ccccc2o1)N(C)Cc1ccc(Cl)c(Cl)c1 (centres undefined) | 13.3% |
| CCOC(=O)c1cc(-c2sc(NC(=O)c3ccccc3)nc2C)n(-c2ccc(Br)cc2)n1 | 0% |
| Cc1ccc(-n2ncc3c(Nc4cccc(C(=O)O)c4)ncnc32)cc1 | -74.4% (active) |
| O=C(CSc1nc2ccccc2o1)N1CCN(c2ccccc2)CC1 | -3.28% |
| O=C1c2ccccc2C(=O)N1CCCCCCN1C(=O)c2ccccc2C1=O | 6.03% |
| CCOc1ccc(-n2c(O)c(/C=N/Nc3nnc(C)c(=O)[nH]3)c3ccccc3c2=O)cc1 | -92.9% (active) |
| N#CCCN(C(=S)Nc1ccc(Cl)c(Cl)c1)C1CCCCC1 | 0% |
| COc1ccc(Cc2nnc(SCC(=O)Nc3ccc(C)c(Cl)c3)[nH]c2=O)cc1 | -19.5% |
| Oc1c(C(c2ccccn2)N2CCOCC2)ccc2cccnc12 (centres undefined) | -81.3% (active) |
| Cc1cc(O)ccc1-c1cc(C(=O)NCc2cc(C(F)(F)F)cc(C(F)(F)F)c2)[nH]n1 | 0.488% |
| CNc1cncc(-c2ccc(NS(C)(=O)=O)cc2)n1 | 0.0496% |
| C/C(=N\NC(=O)c1ccccc1F)c1ccccn1 | -97.9% (active) |
| O=c1nc2s/c(=C\c3ccco3)c(=O)n2nc1Cc1ccccc1 | -81.2% (active) |
| CC(=O)Nc1cc(-c2cccc(CO)c2)cn2c(-c3cccc(C(F)(F)F)c3)cnc12 | 3.79% |
| COc1cc2ccc(C(C)=O)c(O)c2cc1OC | 3.1% |
| COC(=O)[C@@]12C[C@@H](CC(=O)NCc3cccc(C(F)(F)F)c3)C(=O)N(Cc3ccco3)C1=CCC(C)(C)C2 | -3.58% |

| SMILES | activity change |
| --- | --- |
| CCCCCCN1CCN(C2CN(Cc3cn(CCCCCC)nn3)S(=O)(=O)C2)CC1 (centres undefined) | 0.678% |
| Cc1nn(Cc2ccc(Cl)cc2)c(Cl)c1/C=N/NC(=O)c1cccnc1 | -0.89% |
| CCCCN1C[C@H](c2ccc(Br)cc2)[C@@H](CC(=O)Nc2ccc(Br)cc2)C1=O | -4.21% |
| COC(=O)C1=CN(c2c(C)cc(C)cc2C)C(N)=C(C#N)C1c1cccc(F)c1 (centres undefined) | 3.08% |
| C/C(=N\Nc1ccc(Cl)nn1)c1ccccc1O | -87.6% (active) |
| CC(=NNC(=S)N1CCCCCC1)c1ccccn1 | -89.7% (active) |
| Cc1ccc(Nc2cc(C)nc3c(C)ccc([N+](=O)[O-])c23)cc1 | -66.7% (active) |
| CN(C)CCNC(=O)c1ccc(-c2cn3c(-c4ccc(Oc5ccccc5)cc4)cnc3cn2)cc1 | -7.14% |
| CCc1nc2c(OCc3ccc(Cl)cc3Cl)cccn2c1N(C)C(=O)C(C)C | -14.5% |
| Cc1ccc(NC(=O)CSc2nnc(CNC(=O)c3ccccc3F)o2)cc1Cl | -15.1% |
| Cc1cc(C(=O)N/N=C/c2cc([N+](=O)[O-])cc(C)c2O)n[nH]1 | -87.9% (active) |
| Cc1cccc(C(=O)C(O)(c2ccccc2)C2CCCCC2=O)c1 (centres undefined) | 3.76% |
| CCOc1ccc(C(CC(=O)O)NC(=O)Cc2ccccc2)cc1OC (centres undefined) | -13.3% |
| CCOC(=O)N1CCN(C(=O)CSc2nc(=O)n3cccc(C)c3n2)CC1 | -4.84% |
| O=[N+]([O-])c1cccc(S(=O)(=O)NCc2ccccn2)c1 | 1.03% |
| O=c1[nH][nH]c2c1[C@H](c1ccc(Cl)cc1)O[C@H](CCc1ccccc1)C2 | 1.98% |
| O=C(CSc1nc2cccc(F)c2c(=O)n1-c1ccccc1)Nc1ccc2c(c1)CCC2 | 8.09% |
| Cc1cccc(C)c1NC(=O)CN1CCN(c2ccc(F)cc2)CC1 | -4.18% |
| Cc1nc2c(OCc3cccc(Cl)c3)cccn2c1N(C)CC1CC1 | -6.06% |
| CC(C)c1cc(CN2CCOCC2)cc(C(C)C)c1O | 4.14% |
| CCOC(=O)N1CCN(C(c2cccnc2)c2ccc3cccnc3c2O)CC1 (centres undefined) | -91.9% (active) |
| O=C1c2ccccc2C(=O)c2c1cccc2N1CCN(Cc2ccccc2)CC1 | -94.4% (active) |
| COc1ccc(OCC(=O)Nc2ccc(NC(=O)c3ccco3)c(C)c2)cc1 | -2.52% |

| SMILES | activity change |
| --- | --- |
| C=CCNC(=O)COc1coc(CN2CCN(Cc3ccccc3)CC2)cc1=O | 2.1% |
| Cc1cccc(-n2cnc(C(=O)Nc3cccnc3)c2)n1 | 3.1% |
| Cc1cc([N+](=O)[O-])ccc1NC1CCCC1 | -0.0944% |
| COc1ccc2ccccc2c1/C=N/NC(=O)c1cc(C)[nH]n1 | -8.94% |
| CCOC(=O)N1CCN(C(c2ccnc3ccccc23)c2nnnn2-c2c(C)cccc2C)CC1 (centres undefined) | 0% |
| COC(=O)c1ccccc1N=NNc1ccc([N+](=O)[O-])cc1 | -2.76% |
| CCN1CCN(C(c2cccnc2)c2cc(Cl)c3cccnc3c2O)CC1 (centres undefined) | -99.3% (active) |
| OCc1ccc(OCCCOc2cccc3cccnc23)cc1 | -7.66% |
| CC(=O)NC(c1cccc(F)c1)c1nc(-c2cccc(F)c2)cs1 (centres undefined) | 6.59% |
| CC(C)(C)OC(=O)NCCCCCNC(=O)c1nc[nH]c1C(=O)NCc1ccccc1 | 4.97% |
| COC(=O)c1ccc(NC(=O)CSc2nc(N)c(NC(=O)c3ccc(Br)o3)c(=O)[nH]2)cc1 | -65.1% (active) |
| CC(C)Nc1ncnc2c1ncn2[C@H]1CN(Cc2ccncc2)C[C@@H](CO)O1 | 4.17% |
| CCCCCNC(=O)Cc1ccc(OC)cc1 | 12.5% |
| Cc1ncc(CO)c(/C=N/NC(=O)c2cccc(S(=O)(=O)N3CCCC3)c2)c1O | 0% |
| CC(C)(C)OC(=O)NCCCCCNC(=O)c1[nH]cnc1C(=O)Nc1nccs1 | -77% (active) |
| Cc1ccc(S(=O)(=O)n2oc(=O)c(C3CCCCC3)c2N)cc1 | -69.5% (active) |
| CC(C)NC(=O)C1(C)CCCCCN1C(=O)c1ccc(-c2ccccc2)cc1 (centres undefined) | -11.1% |
| O=c1[nH]c(NCCO)nnc1Cc1ccc(Cl)cc1 | 0.739% |
| CN(C)S(=O)(=O)c1ccc(Cl)c(NC(=O)COC(=O)CC(NC(N)=O)c2ccc(Cl)cc2)c1 (centres undefined) | -6.53% |
| C/C(CC(=O)Nc1ccc(N(C)C)cc1)=N\NC(=O)c1ccccc1F | -8.83% |
| Cc1ccc(-n2c(SCC(=O)NCCC3=CCCCC3)nc3n[nH]c(C)c3c2=N)cc1Cl | -20.7% |
| CCCCCNC(=O)C1C(=O)Nc2ccccc2C(=O)N1C(C)(C)C (centres undefined) | -0.209% |
| COc1ccc(CCCNC(=O)C2Cc3c(-c4cccc(C(N)=O)c4)ccnc3O2)cc1 (centres undefined) | -0.248% |

| SMILES | activity change |
| --- | --- |
| CCN(CC)CCCN=Cc1c(O)n(-c2ccc(C)cc2)c(=O)c2ccccc12 | -3% |
| Cc1ccc(-c2cnc(C(O)c3cccc(C)c3C)[nH]2)cc1 (centres undefined) | -4.55% |
| COc1cc(OC)c(/C=N/NC(=O)c2ccc([N+](=O)[O-])cc2)cc1Br | -0.151% |
| O=C(Nc1ccccc1)/C(=C\c1ccco1)NC(=O)c1ccco1 | 0.317% |
| Cc1onc(-c2ccccc2)c1-c1nnc(COC(=O)c2ccc(N(C)C)cc2)o1 | 2.13% |
| Cc1ccc(C(=O)N/C(=C\c2cccs2)C(=O)NCCc2ccccn2)cc1C | -19.9% |
| Cc1cc(Br)cn2c(Cc3ccccc3C(F)(F)F)c(C3CCCCC3)nc12 | -6.97% |
| COc1cccc(-c2cnc3c(NC(C)=O)cc(-c4cc(F)ccc4OC)cn23)c1 | -20.8% |
| Cc1cccn2c(=O)c3cc(C(=O)NCCN4CCOCC4)c(=N)n(Cc4cccnc4)c3nc12 | -25.6% |
| COc1ccc(-c2coc3c(C(=O)NC(C)C)cccc23)c(C)c1 | -12.9% |
| CC(=O)Nc1cccc(-c2ccnc3c2CC(C)(C(=O)NCc2ccccc2)O3)c1 (centres undefined) | 0.959% |
| O=C(COc1cc2oc(=O)c3c(c2cc1Cl)CCC3)NCCCN1CCOCC1 | -65.9% (active) |
| Cc1cc(C)nc(N/N=C/c2c(CO)cnc(C)c2O)n1 | -85.2% (active) |
| COCCCNC(=O)c1cccc2c(-c3ccc(O)c(OC)c3)coc12 | -18.4% |
| O=S(=O)(Nc1ccc2nc(-c3ccco3)[nH]c2c1)c1ccccc1 | -18.3% |
| Cc1ccc2cccc([N+](=O)[O-])c2n1 | -11.4% |
| CC(C)(C)C(=O)CSc1nc2ccccc2o1 | 11.1% |
| Cc1cccc(-n2cnc(C(=O)NNC(=S)Nc3ccccc3)c2)n1 | -91.7% (active) |
| COc1ccc(/C=N/Nc2ncnc3sc4c(c23)CCCC4)cc1O | -87.1% (active) |
| O=C(OCC(=O)N1CCCCCC1)c1ccc(Cl)nc1 | -1.48% |
